The results in this text go back to PubChem BioAssay AID977630 (Broad Institute, 2014).

The whole screen tested about 1,600 compounds, of which fewer than 10 were called active. Another 48% or so got no clear call; they are omitted.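 Rule for the calls: active = Normal-ribosome green reporter loss at least double humanized-ribosome red reporter loss, with overall culture growth inhibition under a set limit; inconclusive = no clear call, values can overlap the other calls; inactive = the rest.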 The list is a sample of the results. A call without a number means that no potency is given here. Potency and affinity values are given separately.

The experiment in a line: growth inhibition of wild-type GFP E. coli, H38-humanized RFP comparator, dose response, H38 mutant RFP vs wild-type GFP, cherry-pick (AID 977630).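 Note: wild-type GFP strain mixed equally with humanized-ribosome H38 mutant expressing RFP.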 The settings on record: mixed culture, 24 h; series mostly up to 50 µM.
For `CCN(CC)CC(=O)Nc1sc2c(c1C(=O)c1ccccc1OC)CCC2`, the result was inactive.
With `O=S(=O)(Cc1ccco1)Cc1nc(-c2ccc(Cl)cc2)cs1` the entry was “inactive”; with `Cc1ccccc1NS(=O)(=O)c1cc(C(=O)NCCC2=CCCCC2)ccc1C`, “inactive”.
On to `Cc1c(CCOC(=O)C23CC4CC(CC(C4)C2)C3)sc[n+]1Cc1ccccc1`, for which the compound was called inactive.
The same measure for `O=C(CSc1nnc(-c2ccccc2F)n1C1CC1)Nc1cccnc1Cl`: “inactive”; for `CSc1ccc(CN(C)CC(=O)NC(C)c2ccccc2)cc1` (stereo not given): “inactive”.
For the compound `COc1cc[n+]([O-])cc1[N+](=O)[O-]`, the call was inactive.
The same measure for `COc1ccc(OC2C(=O)N(Cc3ccc4c(c3)OCO4)C2c2sccc2C)cc1` (stereo not given): “inactive”.
The same measure for `COc1ccc(C(=O)C[n+]2ccc3c(c2)nc(-c2cc(OC)c(OC)cc2OC)n3C)cc1`: “inactive”.
As for `c1coc(CSc2ncnc3c2oc2ccccc23)c1`, the compound was classed as inactive.
The same measure for `COc1cccc(SCC(=O)N2CCN(c3ccccc3)CC2)c1`: “inactive”; for `COc1ccc(C(=O)CSc2nc3ccccc3n2CC(=O)c2ccccc2)cc1`: “inactive”.
With `O=C(Nc1cscc1S(=O)(=O)c1ccccc1)c1ccccc1Cl`, the result was inactive.
`CC1Cc2ccccc2N1C(=O)CN1C(=O)NC(C)(CCc2ccccc2)C1=O` (stereo not given): the result was inactive.
`O=C(COC(=O)c1ccc(O)cc1)Nc1ccccc1`: the result was inactive.
The same measure for `O=S(=O)(NC1c2cccc3cccc(c23)C1Sc1ncccn1)c1ccccc1` (stereo not given): “inactive”; for `O=[N+]([O-])c1ccc(/C=C/c2ccc3cccc([N+](=O)[O-])c3n2)cc1`: “inactive”; for `Cc1cc(C(=O)Nc2ccc(Cl)cc2)c(C)n1Cc1cccs1`: “inactive”.
In the case of `CCCCOc1ccc(-c2nnn(CCC(=O)N3CCOCC3)n2)cc1`, the compound was called inactive.
With `Cc1ccnc(NS(=O)(=O)c2ccc(NC(=O)c3ccc4c(c3)OCCO4)cc2)n1`, the outcome was inactive.
The same measure for `CN1N=C2c3ccccc3CCC2C1c1ccc(F)cc1` (stereo not given): “inactive”.
The same measure for `COc1ccc(-c2nc(NC(C)=O)sc2-c2ccccc2)cc1`: “inactive”; for `Nc1ccccc1Sc1c[nH]c2ccccc12`: “inactive”; for `CCc1cccc(CC)c1NC(=O)Cn1c(-c2ccc(F)cc2)noc1=O`: “inactive”.
On to `Cc1ccc(C)c(N2CCN(C(=O)CCS(=O)(=O)c3ccc4c(c3)oc(=O)n4C)CC2)c1`, for which the outcome was inactive.
The same measure for `CCOC(=O)c1cc2nc(-c3ccccc3)cc(C)n2n1`: “inactive”; for `O=C(NCc1ccccc1)C1C(=O)Nc2ccccc2C(=O)N1c1ccc2c(c1)OCCO2` (stereo not given): “inactive”.
With `CSc1ccccc1NC(=O)CN(c1cccc(C)c1)S(C)(=O)=O` the entry was “inactive”; with `CC(OC(=O)COc1ccccc1)C(=O)NC1CCCC1` (stereo not given), “inactive”; with `O=S(=O)(c1ccc(Cl)cc1)N1CCN=C1SCc1cccc(Cl)c1`, “inactive”.
The same measure for `CCCN1C(=O)C(O)(c2c(C)[nH]c3ccccc23)c2ccccc21` (stereo not given): “inactive”; for `COc1ccc(CNC(=O)c2sc3nc4c(c(C(F)(F)F)c3c2N)CCC4)cc1OC`: “inactive”.
Take `CN(Cc1ccc([N+](=O)[O-])cc1)c1ccccc1`: the compound was called inactive.
On to `Cc1ccc(NCC(=O)c2ccc(C)cc2)cc1`, for which the compound was called inactive.
As to `Cn1c(=O)c2c(-c3ccccc3)n(-c3cc([N+](=O)[O-])ccc3N)cc2n(C)c1=O`, the outcome was inactive.
The same measure for `CC1(C(=O)NS(=O)(=O)c2cccc(C#N)c2)CCN1C(=O)C1(c2ccc(Cl)cc2)CCC1` (stereo not given): “inactive”; for `C[C@@H]1CN([C@@H](C)CO)C(=O)c2cccc(NC(=O)c3nc4ccccc4s3)c2O[C@@H]1CN(C)CC1CC1`: “inactive”; for `Cc1nc(-c2ccc([N+](=O)[O-])cc2)c(-c2ccccc2)o1`: “inactive”.
With `O=C(CN1CCN(S(=O)(=O)c2ccc(Cl)cc2)CC1)Nc1ccc2c(c1)CCC2` the entry was “inactive”; with `CC(NC(=O)c1ccncc1)c1ccc(Cl)cc1Cl` (stereo not given), “inactive”.
In the case of `O=C(Nc1ccn(Cc2ccc(Cl)cc2)n1)c1ccccc1`, the compound was called inactive.
The same measure for `CCCOC(=O)c1ccc(NC(=O)c2nc3nc(C)cc(C)n3n2)cc1`: “inactive”.
Turning to `C[C@@H]1CCCCO[C@H](CN(C)C(=O)CCCN(C)C)[C@H](C)CN([C@@H](C)CO)C(=O)c2cc(NC(=O)Nc3cccc4ccccc34)ccc2O1`, the compound was called inactive.
With `CCOc1ccccc1C(=O)NCC(=O)OCCOc1cccc(Cl)c1` the entry was “inactive”; with `CCOC(=O)C(C)(C)n1nnc(-c2ccc([N+](=O)[O-])cc2)n1`, “inactive”; with `O=c1c2ccccc2nc(SCc2ccccc2)n1CC1CCCO1` (stereo not given), “inactive”.
With `Cc1ccc(N2C(=S)NC3c4cc(Cl)ccc4OC2(C)C3C(=O)N(C)C)cc1` (stereo not given) the entry was “inactive”; with `CC1(c2ccc3ccccc3c2)NC(=O)N(CC(=O)N2CCN(c3ccccc3O)CC2)C1=O` (stereo not given), “inactive”; with `O=C(Nc1ccc(Br)cc1)c1cccnc1N1CCCCC1`, “inactive”.
Turning to `CCc1ccc2nc(SCC(=O)Nc3ccccc3N3CCOCC3)c(C#N)cc2c1`, the outcome was inactive.
The same measure for `CSc1nc2ccc(NS(=O)(=O)c3ccc([N+](=O)[O-])cc3)cc2s1`: “inactive”.
The same measure for `COc1ccc(C2CC(c3cccs3)=Nc3ccccc3S2)cc1` (stereo not given): “inactive”; for `Cc1ccccc1CSc1nnc(-c2ccccn2)n1C`: “inactive”.
With `CCOC(=O)c1c(C)[nH]c(C)c1S(=O)(=O)NCCN1CCN(c2ccccc2F)CC1` the entry was “inactive”.
Take `O=C(CSc1nnc(COc2cccc3cccnc23)o1)c1ccc(F)cc1`: the compound was classed as inactive.
The same measure for `O=C(O)c1nn2c(C(F)(F)F)cc(-c3cccs3)nc2c1Cl`: “inactive”; for `COc1ccc(CC(=O)Nc2cc(S(=O)(=O)Nc3ccc(OC)cc3)ccc2OC)cc1`: “inactive”; for `COC(=O)c1sccc1NC(=O)CNC(=O)c1ccccc1`: “inactive”.
The same measure for `COC(=O)c1cc(C)sc1NC(=O)CC1Nc2ccccc2NC1=O` (stereo not given): “inactive”; for `CCOC(=O)c1cccc(OS(=O)(=O)Cc2ccccc2)c1`: “inactive”; for `CCOc1ccccc1N1CC(C(=O)Nc2cccc(S(=O)(=O)N3CCCCC3)c2)CC1=O` (stereo not given): “inactive”.
The same measure for `c1cc2cc(-c3c(-c4ccc5c(c4)OCO5)noc3-c3ccsc3)ccc2[nH]1`: “inactive”; for `Cc1cc(C)cc(NC(=O)COC(=O)CC2CCCC2)c1`: “inactive”.
In the case of `COc1cc(SC)ccc1C(=O)N(Cc1ccccc1)c1ccccn1`, the call was inactive.
The same measure for `COC(=O)c1nc(-c2ccc(C)cc2)[nH]c1C(C)(C)C`: “inactive”; for `O=C(O)CNC(=O)C(c1ccccc1)c1ccccc1`: “inactive”; for `O=C(C[n+]1ccc(Cc2ccccc2)cc1)Nc1ccc([N+](=O)[O-])cc1Cl`: “inactive”.
For the compound `CN(C)S(=O)(=O)c1cccc(NC(=O)c2ccc3c(c2)S(=O)(=O)N=C2CCCCCN23)c1`, the compound was called inactive.
With `CC1Cc2cc(-c3csc(NC(=O)Cc4ccccc4)n3)ccc2N1S(C)(=O)=O` (stereo not given) the entry was “inactive”.
With `CCN=C1NN=C(c2ccc(C)cc2)CS1` the entry was “inactive”; with `COc1cc(CCN(C(=O)c2cc3ccccc3[nH]2)C(c2ccccn2)c2nc3ccccc3[nH]2)cc(OC)c1` (stereo not given), “inactive”; with `NS(=O)(=O)c1ccc(CCNC(=O)CCCCCNc2nc(=S)[nH]c3ccccc23)cc1`, “inactive”.
Regarding `CC(C)(C)S(=O)(=O)Cc1nc(-c2ccc(Cl)c(Cl)c2)cs1`, the compound was called inactive.
The same measure for `Fc1ccc(-c2nc3ccc(Cl)cn3c2Cc2cccc(Cl)c2)cc1`: “inactive”; for `Cc1cc(C(N)=O)nn1-c1c(Cl)cc(Cl)cc1Cl`: “inactive”; for `Cc1ccc(NC(=O)COC(=O)CCNS(=O)(=O)c2c(Cl)cccc2Cl)cc1`: “inactive”.
With `CSc1nnnn1-c1ccc(Cl)cc1` the entry was “inactive”.
Turning to `Cc1noc(C)c1S(=O)(=O)N(Cc1ccccc1)C(C)C`, the outcome was inactive.
The same measure for `Cc1cccc(-n2cnc3cc([N+](=O)[O-])ccc32)c1`: “inactive”.
The same measure for `Cc1ccc(S(=O)(=O)N2CCCCC2C(=O)N2CCN(c3ccccc3F)CC2)cc1` (stereo not given): “inactive”; for `COC(=O)c1cc(C(=O)c2c(C)cc3ccccn23)cc([N+](=O)[O-])c1`: “inactive”.
The same measure for `[O-][n+]1ccccc1/C=C/c1ccccc1`: “inactive”.
As to `Fc1ccccc1C1CCN(Cc2nc(COc3ccccc3)no2)C1` (stereo not given), the outcome was inactive.
The same measure for `CC(=O)c1ccc(OCC(=O)Nc2ccc3c(c2)CCC3)cc1`: “inactive”.
With `Cc1ccc(Cc2c(-c3cccc(Br)c3)nc3ccc(C)cn23)cc1` the entry was “inactive”.
With `COc1ccc(S(=O)(=O)N2CCOc3ccccc32)cc1` the entry was “inactive”.
Regarding `COc1ccc(-c2csc(NC(=O)c3ccccc3S(C)(=O)=O)n2)cc1`, the compound was classed as inactive.
With `O=C(OCC(=O)N1CCOCC1)c1cccc(S(=O)(=O)N2CCCc3ccccc32)c1` the entry was “inactive”; with `O=C(CCC(=O)N1CCN(c2ccc(F)cc2)CC1)c1ccc(F)cc1`, “inactive”; with `COc1ccc(C(=O)Nc2cccc3ccccc23)cc1`, “inactive”.
With `Cc1cc(-c2ccc(C)c(S(=O)(=O)NCC3CCN(Cc4ccccc4F)CC3)c2)on1` the entry was “inactive”.
The same measure for `O=S(=O)(c1cnc(Cl)c(Cl)c1)N1CCc2ccccc21`: “inactive”; for `O=C(COC(=O)c1ccccc1O)NCCC1=CCCCC1`: “inactive”.
For the compound `C=CCN(c1ccccc1)S(=O)(=O)c1ccc(Cl)c(C(=O)OCC(=O)NCCCN2CCCC2=O)c1`, the outcome was inactive.
The same measure for `CCN(C(=O)COC(=O)CCc1ccccc1)c1ccccc1`: “inactive”.
